Bioassay records as filed in PubChem BioAssay.
OTUD3 inh – inhibitors of human OTUD3 deubiquitinase; purified OTUD3, Ub-rhodamine fluorescence, 2 h; inhibition, % at 25 µM; 47,000 tested, 0.7% active
USP30 block – inhibitors of human USP30 deubiquitinase; AID 1645860, 2021; inhibition, % at 25 µM; purified USP30, Ub-rhodamine cleavage fluorescence; 47,000 tested, 5.3% active
USP17 block – inhibitors of human USP17 deubiquitinase; AID 1645855, 2021; inhibition, % at 50 µM; 47,000 tested, 6.5% active; purified USP17, Ub-rhodamine cleavage fluorescence, 3 h; Ubiquitin carboxyl-terminal hydrolase 17-like protein 5 (Homo sapiens), A8MUK1
Target sequence (A8MUK1 whole entry, looked up): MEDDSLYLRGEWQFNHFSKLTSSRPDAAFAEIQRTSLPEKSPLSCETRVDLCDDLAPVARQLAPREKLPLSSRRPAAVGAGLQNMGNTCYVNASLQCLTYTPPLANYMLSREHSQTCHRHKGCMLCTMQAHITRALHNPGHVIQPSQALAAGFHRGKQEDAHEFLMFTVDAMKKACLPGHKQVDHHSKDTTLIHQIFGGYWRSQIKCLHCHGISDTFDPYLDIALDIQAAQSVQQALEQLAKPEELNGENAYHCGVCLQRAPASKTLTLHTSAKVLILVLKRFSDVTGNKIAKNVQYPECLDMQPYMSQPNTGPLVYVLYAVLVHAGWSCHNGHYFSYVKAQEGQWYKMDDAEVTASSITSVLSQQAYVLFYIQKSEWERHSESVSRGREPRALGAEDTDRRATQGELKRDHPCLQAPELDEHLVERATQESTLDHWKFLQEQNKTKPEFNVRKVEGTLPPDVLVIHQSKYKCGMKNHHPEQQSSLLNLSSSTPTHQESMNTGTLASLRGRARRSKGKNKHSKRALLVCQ
USP28 block – inhibitors of human USP28 deubiquitinase; purified USP28, Ub-rhodamine cleavage fluorescence, 30 min; inhibition, % at 25 µM; 47,000 tested, 3% active
* = called active by the depositor; · = no result given. Shown are actives, neighbours in structure and some others; about 12% of the full set was active somewhere. Rule as the data show it: active = inhibition above about 30%; inactive = the rest.

SMILES | OTUD3 inh | USP30 block | USP17 block | USP28 block
CC1Oc2ccccc2C(=O)N(CC(=O)c2ccc3c(c2)OCCO3)C1=O (centres undefined) | 12.9 | 23.0 | 13.0 | 30.5*
Cc1cc(Br)ccc1NC(=O)CSc1nc2c(cc1C#N)C(=O)CCC2 | -4.0 | -14.9 | · | -9.1
CCOc1ccc(S(=O)(=O)Nc2ccccc2Cc2ccccc2)cc1 | 11.4 | 14.6 | 14.6 | 14.8
O=C1Nc2ccccc2S/C1=C/c1ccccc1 | -30.3 | -29.1 | -15.4 | -43.5
O=C1Nc2cc3c(cc2Sc2ccccc21)OCCO3 | 6.1 | 59.9* | 67.3* | 25.3
COc1ccc2nc(NC(=O)C(CC(C)C)NS(=O)(=O)c3ccc4c(c3)CCN4C(C)=O)sc2c1 (centres undefined) | 1.7 | 5.1 | 73.7* | 10.3
CCOC(=O)c1cncc(C#CCOC(=O)c2ccc(Cl)cc2)c1 | 0.2 | -11.9 | -6.3 | 0.1
Cc1ccc2nc(CCc3ccc(NS(=O)(=O)c4ccc(F)c(F)c4)cc3)[nH]c2c1 | -7.8 | 2.7 | 1.4 | 30.9*
O=C(NCc1ccc2c(c1)OCO2)c1ccc[nH]c1=O | -14.9 | -64.9 | -7.1 | -16.9
O=C(c1ccc(N2CCc3ccccc32)s1)N1CCC(N2CCCCC2)CC1 | 8.3 | 0.6 | 46.5* | 34.6*
CCC(O)/C=C/C=C\C=C\C(=O)OCC1OC(OC2C(CO)OC3(OCc4cc(O)cc(O)c43)C(O)C2OC(=O)/C=C/C=C/CC(O)/C(C)=C/C=C/CCC(C)CC)C(O)C(O)C1O (centres undefined) | -16.9 | -180.6 | -6.8 | -15.4
Cc1cccc(OCc2nnc(SCC(=O)Nc3cccc(F)c3C)o2)c1 | 1.8 | 24.9 | 0.5 | 43.6*
Cc1nc(C(=O)NC2(O)C(=O)c3ccccc3C2=O)cs1 | 5.0 | 35.4* | 93.8* | 22.1
O=C(CCn1cccn1)N1CCN(c2cccc(Cl)c2)CC1 | 16.9 | 22.7 | 13.4 | 13.0
Cn1c(=O)c2nc(SCCC(=O)O)n(CCc3ccccc3)c2n(C)c1=O | 4.9 | 10.5 | 8.6 | 4.0
O=C(NCc1ccc(F)cc1)C(c1ccccc1)c1ccccc1 | 23.0 | 30.8* | 2.9 | 13.2
Cc1ccc(Nc2nc(C(=O)NCc3ccc4c(c3)OCO4)cc3occc23)cc1Cl | 0.2 | -133.1 | 66.4* | -14.1
O=C(COC(=O)c1cccc([N+](=O)[O-])c1)Nc1cccc(Oc2ccccc2)c1 | 6.5 | 32.4* | 8.8 | 20.1
COc1cccc(OC)c1C(=O)OCC(=O)Nc1ccc(Oc2ccccc2)cc1 | 11.6 | 22.9 | 13.8 | 34.0*
CSc1cccc(NC(=O)C2C3C=CC4(O3)C2C(=O)N(Cc2ccc(C)cc2)C4C(=O)NC2CCCCC2)c1 (centres undefined) | 8.8 | 17.6 | 49.7* | 10.2
CC(=O)Nc1ccc([C@H]2OCC(=O)N(C3CCOCC3)[C@@H]2CO)cc1 | 5.4 | 50.5* | 24.3 | 3.4
COc1ccc(CCNC(=O)Cn2cncn2)cc1OC | -2.3 | 3.6 | -1.7 | -7.7
O=C(Nc1cc(C(F)(F)F)cc(C(F)(F)F)c1)c1c(F)cccc1Cl | 13.7 | 32.7* | 17.2 | 32.7*
O=C(Nc1ccc2[nH]c(=O)[nH]c2c1)c1cc2ccccc2o1 | -24.1 | -88.5 | 42.5* | -8.6
O=C(Nc1ncc(Cc2ccccc2Cl)s1)c1ccc(OCc2ccccc2)cc1 | 2.1 | 0.2 | -0.1 | 2.0
SMILES | OTUD3 inh | USP30 block | USP17 block | USP28 block
CN(C(=O)c1ccc(C(=O)c2ccccc2)cc1)c1nnc(C23CC4CC(CC(C4)C2)C3)s1 | 15.9 | 32.8* | 17.7 | 21.4
CCc1cccc2c(C(=O)COc3ccc(C#N)cc3)c[nH]c12 | 32.1* | 90.6* | 42.9* | 70.7*
CN(c1ccc(Oc2ccc(C(F)(F)F)cn2)cc1)S(=O)(=O)c1ccccc1 | 7.8 | -4.2 | 38.0* | 17.0
COC(=O)c1c(C)[nH]c(C(=O)C(C)OC(=O)CCC2CCCC2)c1C (centres undefined) | -5.9 | -8.3 | 5.1 | 79.4*
CCN1CCc2cc(C(=O)NC(C)C)c(N(C)C)nc2CC1 | 11.8 | 4.1 | 6.3 | 10.6
CCc1ccc(CN2CCC3(CCCN(C(=O)c4cnccn4)C3)C2)o1 (centres undefined) | -2.3 | -19.4 | -14.4 | -2.2
Cc1ccc(C(=O)Nc2c(-c3ccc4c(c3)OCO4)c(=O)c3ccccc3n2C)cc1 | 8.4 | -4.9 | 37.2* | 45.6*
COc1ccc(OC)c(NC(=O)CCc2nc3ccccc3[nH]2)c1 | 3.6 | 5.4 | 7.9 | 3.3
Cc1nnc(SCCn2c(N3CCC(Cc4ccccc4)CC3)nc3c2c(=O)n(C)c(=O)n3C)s1 | 5.7 | 7.2 | -16.5 | -5.2
COc1cccc(-c2nc(-c3ccc(N4CCOCC4)cc3)no2)c1 | -7.8 | -21.6 | -7.0 | -10.2
c1ccc(-c2cn(-c3ccccc3)c3ncnc(NC4CC4)c23)cc1 | -13.8 | 4.3 | -7.4 | 34.6*
Cc1nc2ccccc2nc1SC(C(=O)O)c1ccccc1 (centres undefined) | 5.2 | 1.6 | 11.9 | 8.6
Fc1cccc(-n2ccc(-c3ccccc3)n2)n1 | 0.4 | 0.1 | -3.5 | -2.4
COCCNC(=O)Cn1c(=O)cc(C)c2c(-c3ccccc3)nn(-c3ccccc3)c21 | -17.6 | -70.5 | -22.4 | -24.5
CCn1c(=O)c(CCC(=O)N2CCN(c3ccccc3)CC2)c(C)c2c(C)nn(-c3cccc(C)c3)c21 | -3.7 | 0.3 | 0.0 | 1.2
C[C@H](Cc1cc2c(cc1O)OCO2)[C@@H](C)Cc1cc2c(cc1O)OCO2 | 92.7* | 92.5* | 100.4* | 96.9*
COc1cccc(NS(=O)(=O)c2ccc3c(c2)N(C)CCO3)c1 | -2.1 | -5.3 | -4.6 | -0.7
O=S(=O)(NC(c1ccccc1)c1ccccc1)c1ccc(-n2cnnn2)cc1 | 10.9 | 48.8* | 44.2* | 17.6
CCOC(=O)C1=C(CN2CCN(c3ccc(F)cc3)CC2)NC(=O)NC1c1ccc(OC)cc1 (centres undefined) | 0.0 | 34.0* | 35.6* | -2.1
Cn1c(C(=O)NCCN2CCCC2)c(N2CCCC2=O)c2cc(F)ccc21 | 14.2 | 23.5 | 9.7 | 15.4
CCn1cc(S(=O)(=O)NCc2cc(F)cc(F)c2)c2cccnc21 | 10.4 | -43.7 | 37.2* | 11.4
O=C(O)c1cn2c3c(cccc3c1=O)CCC2 | -5.4 | 2.9 | 5.4 | 2.7
Cn1cc(S(=O)(=O)Nc2cnn(Cc3cccc(Cl)c3)c2)cn1 | 11.5 | 8.5 | 31.2* | 7.7
CNc1cc(C2CCCN2C(=O)c2cccnc2C)nc(C)n1 (centres undefined) | -16.5 | -3.9 | -3.7 | -22.5
N#Cc1ccc(/C=C/c2nc3ccccc3n2Cc2ccc(F)cc2)cc1 | -19.6 | -41.5 | 2.8 | -7.9
c1ccc(-c2noc(-c3cc(-c4ccncc4)nc4ccccc34)n2)nc1 | -1.1 | 14.3 | 53.2* | 22.0
O=C(Nc1ccccc1)c1noc2c1CCc1sccc1-2 | 5.1 | 3.8 | 36.8* | 19.2
CCCC(=O)Nc1ccc(N2CCN(c3ccccc3)C2=O)nc1 | 7.4 | 16.1 | 9.1 | -2.0
Cc1cc(N2C(=O)N(Cc3ccccc3)S(=O)(=O)c3cccnc32)ccc1F | 19.7 | 10.2 | 18.9 | 17.4
CC(C)c1ncc(-c2ccccn2)c(-c2ccc(CNC(=O)COc3cccnc3)cc2)n1 | 9.8 | 11.6 | 5.6 | 11.2
